Experiment [1] can be described thus: cAMP Responsive Elements (CRE) small molecule antagonists, cell-based qHTS assay: qHTS cell viability counter screen (AID 2060913). Note: nearly all actives have a fitted effect of over 40% in size. The following applies: CRE-bla HEK293T viability, CellTiter-Glo luminescence, 5 h; series mostly up to 92.4 µM. An outline of the steps:
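Viability of NKH477-stimulated (0.25 uM final) CRE-bla HEK293T cells is measured by CellTiter-Glo luminescence following 3 hrs compound exposure at 37 C.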

Experiment [2] can be described thus: cAMP Responsive Elements (CRE) small molecule agonists, cell-based qHTS assay: qHTS cell viability counter screen (AID 2060914).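 Note: viability read after 3 h of compound exposure; nearly all actives have a fitted effect of over 50% in size.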 As to conditions: CRE-bla HEK293T viability, CellTiter-Glo luminescence, 5 h; series mostly up to 92.4 µM. An outline of the steps:
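Cytotoxicity counter screen multiplexed with the CRE-bla reporter assay in HEK 293T cells: 3 h compound exposure at 37 °C, followed by CellTiter-Glo luminescence measured in the same wells.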
(In general: qHTS replaces the single test concentration by a dilution series.)

Inconclusive results are not listed. A call without a number means that no potency is given here. Activity calls are given as the source filed them. Calls come from the whole dose curve; as a rule, active = well fitted cell-killing curve with a large enough effect in the repeat runs; inconclusive = weak or mixed curves, or effect the other way; inactive = flat fitted curve, though single readings scatter.

Regarding `COCc1cnc(C2=NC(C)(C(C)C)C(=O)N2)c(C(=O)O)c1` (stereo unspecified), the Potency result in experiment [1] and in experiment [2] was “inactive” each time.
On to `CC[C@H]1C[C@H]2[C@@H]3CCC4=CC(=O)CC[C@@H]4[C@H]3CC[C@]2(C)[C@H]1O`, for which the Potency entry in experiment [1] and in experiment [2] was “inactive” in each case.
For the compound `CNC(=O)O/N=C/C(C)(C)S(C)=O` (stereo unspecified), the Potency result in experiment [1] and in experiment [2] was “inactive” throughout.
For `CCc1cccc(C)c1N(C(=O)CCl)C(C)COC` (stereo unspecified), the Potency entry in experiment [1] and in experiment [2] was “inactive” in each case.
`CCOP(=S)(OCC)SCSC(C)(C)C`: the Potency result in experiment [1] and in experiment [2] was “inactive” throughout.
Take `N#CC(Br)Br`: the Potency result in experiment [1] and in experiment [2] was “inactive” in each case.
In the case of `CCCCN(CC)C(=O)SCCC`, the Potency entry in experiment [1] and in experiment [2] was “inactive” in each case.
As to `O=S1(=O)OC(c2cc(Br)c(O)c(Br)c2)(c2cc(Br)c(O)c(Br)c2)c2ccccc21`, the Potency result in experiment [1] and in experiment [2] was “inactive” throughout.
`CC(C)(O)C(=O)Nc1ccc([N+](=O)[O-])c(C(F)(F)F)c1`: the Potency entry in experiment [1] and in experiment [2] was “inactive” each time.
For the compound `CN(C)P(=O)(N(C)C)N(C)C`, the Potency result in experiment [1] and in experiment [2] was “inactive” throughout.
For `N#CCCCCC#N`, the Potency result in experiment [1] and in experiment [2] was “inactive” each time.
Turning to `CN(C)C1CSSSC1`, the Potency result in experiment [1] and in experiment [2] was “inactive” throughout.
Take `COC(=O)N(C(=O)N1COC2(C(=O)OC)Cc3cc(Cl)ccc3C2=N1)c1ccc(OC(F)(F)F)cc1` (stereo unspecified): the Potency entry in experiment [1] and in experiment [2] was “inactive” in each case.
As to `CCC(COC(=O)c1cc(OC)c(OC)c(OC)c1)(c1ccccc1)N(C)C` (stereo unspecified), the Potency result in experiment [1] and in experiment [2] was “inactive” each time.
In the case of `CCN(CC)C(=O)Cl`, the Potency entry in experiment [1] and in experiment [2] was “inactive” throughout.
For the compound `CCN(CC)CCc1c[nH]c2ccccc12`, the Potency result in experiment [1] and in experiment [2] was “inactive” each time.
On to `O=C1C[C@@H]2OCC=C3CN4CC[C@]56c7ccccc7N1[C@H]5[C@H]2[C@H]3C[C@H]46`, for which the Potency entry in experiment [1] and in experiment [2] was “inactive” throughout.
Consider `O=[N+]([O-])c1cccc2cccc([N+](=O)[O-])c12`, for which the Potency result in experiment [1] and in experiment [2] was “inactive” in each case.
